Source: PubChem BioAssay (NCI)
This is part of a sample that, as a whole, favours compounds with a hit. Of some 79,000 tested, about 15% had one in any assay. A number with no mark means an inactive call. Activity calls are given as the source filed them. No stated cut-off is given here; in the data, active means growth inhibition above about 70%; inactive means the rest.

Columns and labels:
[1] = NCI Yeast Anticancer Drug Screen. Data for the rad50 strain (AID 155);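 further: 0% = growth of vehicle-only cultures of the same strain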; conditions: S. cerevisiae rad50 strain growth inhibition; at 50.0 µM; stronger effect = higher value
Procedure, shortened: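 Relative growth inhibition (compound vs vehicle) was measured in yeast with a defined repair-gene alteration.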

[2] = NCI Yeast Anticancer Drug Screen. Data for the mec2-1 strain (AID 157); conditions: S. cerevisiae mec2-1 strain, at 50.0 µM, stronger effect = higher value
Procedure, shortened: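 Growth inhibition is read against vehicle-treated controls after compound exposure of the mec2-1 yeast strain, which is defective in DNA damage repair or cell cycle control.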

[3] = NCI Yeast Anticancer Drug Screen. Data for the sgs1 mgt1 strain (AID 161);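 further: 0% = growth of cultures given vehicle only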; conditions: S. cerevisiae sgs1 mgt1 strain, at 50.0 µM, stronger effect = higher value
Procedure, shortened: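 Percent growth inhibition was derived by comparing compound-exposed mutant yeast with vehicle-exposed cultures. The strain carries alterations in DNA damage repair.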

[4] = NCI Yeast Anticancer Drug Screen. Data for the cln2 rad14 strain (AID 165);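 further: 0% = growth equal to vehicle treated cultures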; conditions: S. cerevisiae cln2 rad14 strain, at 50.0 µM, stronger effect = higher value
Procedure, shortened: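 Growth inhibition, relative to vehicle-treated controls, is the read-out. The test organism is a yeast strain with defined genetic alterations, cln2 rad14.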

[5] = NCI Yeast Anticancer Drug Screen. Data for the bub3 strain (AID 167); conditions: S. cerevisiae bub3 mutant strain, at 50.0 µM, stronger effect = higher value
Procedure, shortened: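 Screening used yeast with an engineered genetic alteration affecting cell cycle control. Compound-exposed cultures were compared with vehicle cultures, and reduced growth was taken as inhibition.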

[6] = NCI Yeast Anticancer Drug Screen. Data for the mlh1 rad18 strain (AID 175); conditions: S. cerevisiae mlh1 rad18 strain growth inhibition; at 50.0 µM; stronger effect = higher value
Procedure, shortened: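 Cells of a genetically altered yeast strain, deficient in DNA damage repair, were treated with compound. Their growth was then compared with that of vehicle-treated cultures to give inhibition.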

Row | SMILES | growth inhibition [1] | growth inhibition [2] | growth inhibition [3] | growth inhibition [4] | growth inhibition [5] | growth inhibition [6]
1 | NC(=O)NC(Cc1ccccc1)(C(=O)O)c1ccccc1 (centres undefined) | 6.55% | 6.15% | 35.9% | -0.75% | 24.4% | 20.4%
2 | CC(c1ccccc1)N1OC1(c1ccccc1)c1ccccc1 (centres undefined) | 41.5% | 50.4% | 57.8% | 22.9% | 30.6% | 90.1% (active)
3 | COc1ccc(OC)c(/C=C/c2cnnc3ccccc23)c1 | 12.6% | 12.8% | 19.2% | -2.95% | 6.75% | 32%
4 | O=C(/C=C/c1ccc2c(c1)OCO2)CC(=O)/C=C/c1ccc2c(c1)OCO2 | 3.5% | 19.6% | 11.3% | 7.15% | -4.3% | -15.6%
5 | O=C1C=CC(=O)N1C(c1ccccc1)(c1ccccc1)c1ccccc1 | 99% (active) | 99.7% (active) | 99.5% (active) | 99% (active) | 99.5% (active) | 99.5% (active)
6 | CCCCOC(=O)/C(=C\c1cccc(OC)c1)NC(=O)c1ccccc1 | 15.8% | 14.9% | 28.5% | 11.2% | 58.2% | 34.6%
7 | C=C1C(=O)OC2CC3(C)C=CC(=O)C(=C)C3CC12 (centres undefined) | 6.75% | 20.6% | 34.4% | 39.9% | 26.8% | 23.4%
8 | CNC1C(O)C(OC2C(N)CC(N)C(OC3OC(CN)C(O)C(O)C3O)C2O)OCC1(C)O (centres undefined) | 27.1% | -17.1% | -12.7% | 4.85% | 9.9% | 20.6%
9 | N#CCN1C(=O)c2ccccc2C1=O | 6% | -2.85% | 1.45% | 2.15% | 3.15% | -15.8%
10 | Cc1nc(Cc2ccc(O)c(O)c2)c(C)o1 | 6.7% | 13.9% | 3.95% | -17.2% | -18% | 8.2%
11 | N/N=C1/C(=O)N(c2ccc(S(N)(=O)=O)cc2)C(=O)C1C(=O)Nc1ccc(S(N)(=O)=O)cc1 (centres undefined) | -4% | 15.6% | -0.9% | 30.6% | 0.25% | 12.1%
12 | Cc1ccnc(NC(=O)Nc2ccc(C)cc2[N+](=O)[O-])c1 | 18.4% | 26.7% | 20.4% | 8.35% | 18.1% | 24%
13 | O=C(NC(c1ccccc1)C(O)C(=O)OCc1ccc2c(c1)C(=O)c1ccccc1C2=O)c1ccccc1 (centres undefined) | 10.9% | 15.4% | -23.3% | -0.15% | -8.9% | 20.6%
14 | Cc1ccc2nc(CC(=O)c3ccc(F)cc3)c(=O)[nH]c2c1 | 1.85% | 18.8% | 16.1% | 27.8% | 18.1% | 34.9%
15 | Cc1ccc(/C=C/C(=O)c2c([O-])on[n+]2-c2ccccc2)cc1 | 2.6% | -7.85% | 21.9% | 14.9% | 5% | -4.8%
16 | COc1ccccc1C(O)(c1ccccc1OC)C1(O)CCCCC1 | -10.2% | -2% | -5% | 13.8% | -0.1% | 1.15%
17 | Cc1sc2nc3n(c(=O)c2c1C)N=CN(c1ccccc1)C3 | 3% | 4% | 2.1% | -12.8% | -3.5% | -16.7%
18 | O=[N+]([O-])c1ccc(N/N=C(/c2ccccc2)C2CCCC2)c([N+](=O)[O-])c1 | 11.4% | 18.6% | 12.8% | 7.9% | 11.9% | 12.9%
19 | O=C(O)CCC(=O)Nc1ccc(C(=O)O)c(O)c1 | 8.4% | -27.8% | -11.1% | -4.45% | 20.9% | -17.9%
20 | O=C(O)c1nn(-c2ccc(Cl)cc2)c2c1C(=O)c1ccccc1C2=O | 20.9% | 14.7% | -1.75% | 14.1% | 12% | 4.65%

Row | SMILES | growth inhibition [1] | growth inhibition [2] | growth inhibition [3] | growth inhibition [4] | growth inhibition [5] | growth inhibition [6]
21 | C=CCNC(=O)N(CCCCC(NC(C)=O)C(=O)NCc1ccccc1)Cc1ccccc1 (centres undefined) | 11.7% | 6.55% | -12.7% | 11.5% | 16.4% | 11.9%
22 | CCc1ccc(C(=O)O)cc1S(=O)(=O)Cl | 7.2% | 13.4% | -12.6% | -9.4% | 2.55% | 1.45%
23 | NNC(=O)CSc1ncnc2nc[nH]c12 | 1.3% | 9.8% | 0.55% | -3% | 9.65% | -0.5%
24 | [N-]=[N+]=Nc1cc(-c2ccccc2)nc2cc3c(cc12)OCO3 | -2.9% | -7.95% | -19.8% | -16.4% | -34.2% | -7.2%
25 | Nc1ncnc2c1nnn2C1C=CC(CP(=O)(O)O)C1 (centres undefined) | 2.65% | 8.25% | 12.9% | 13.2% | -4.5% | 27.7%
26 | CCCCCCCCCCC1SCC(=O)N1c1nncs1 (centres undefined) | 13.2% | 0.75% | 16.6% | 10.2% | 4.2% | 4.25%
27 | Nc1ncnc(N)c1NC(=O)c1cccc(F)c1 | 0.15% | -1.3% | -3.7% | -39.2% | -8.35% | 1.5%
28 | C[C@]12CCC(=O)C=C1CC[C@@H]1[C@@H]2CC[C@@]2(C)[C@H]1CC[C@]2(O)C(=O)CCC#N | -23.1% | -2.6% | 17.1% | -33.4% | -16.8% | 13.2%
29 | CCOc1ccc(N=Nc2c(C)nn(C(N)=S)c2OCC)cc1 | -54.6% | -21.6% | 11.6% | -38.5% | -5.25% | -7.35%
30 | CC(C)c1cc(C(C)C)c(S(=O)(=O)N/N=C2\CC3CCC2(C)C3(C)C)c(C(C)C)c1 (centres undefined) | -8.7% | -16.9% | -13.3% | -4.35% | -54.5% | 0.65%
31 | C=CCSc1nc2c(=O)n(C)c(=O)n(C)c2n1C | -11.3% | -3.55% | -6.85% | -27.3% | -6.8% | 7.15%
32 | Cc1cccc(NC(=O)CCl)c1C | -18.1% | -37.6% | -7.65% | 11.8% | -21.9% | -3.7%
33 | CC(O)C1OC(n2cnc3c(=O)[nH]cnc32)C(O)C1O (centres undefined) | -9.45% | -24.9% | -0.65% | -0.85% | -7.05% | -22.9%
34 | O=C(O)C(Br)C(Br)C(=O)Nc1cccc(Cl)c1 (centres undefined) | 0.5% | -47.2% | 21.2% | -27.8% | 5.75% | 20.2%
35 | COC(=O)/C=C/c1ccc(OP(=O)(O)O)c(OC)c1 | -22.1% | -8.9% | -30.6% | -20.6% | -56.7% | -15.4%
36 | N#CC(=C1C=CC(=NOC(=O)c2ccccc2)C=C1)c1ccccc1 | -0.75% | 1.2% | 4.8% | -5.75% | -2.7% | -6.85%
37 | CCOC(=O)CC1CC(CN)(C(=O)OCC)CO1 (centres undefined) | -21.6% | 12.2% | -6.9% | 3.65% | -0.4% | -22.9%
38 | COc1cccc(C2N=NC3=C(CCCC3)N2O)c1O (centres undefined) | 14.4% | 11% | 10.2% | 21.4% | 25.1% | 19.5%
39 | C=CCN1C(=O)NC(=O)C1c1ccsc1 (centres undefined) | -14.7% | -0.25% | -22.2% | -34.2% | -1.45% | 2.6%
